# From the antibiotic and cytotoxicity screens of Wong et al. (2023)
# About 3,300 (8.5%) of roughly 39,000 compounds were called active. Many of the other results were omitted from the sample, so actives are more common in it than they were.
# System: HepG2
# Assay: cytotoxicity call (relative viability < 0.9)
# Conditions: 10 µM
row,Structure (SMILES),cytotoxicity call
1,Clc1ccc(COC(Cn2ccnc2)c2ccc(Cl)cc2Cl)c(Cl)c1.O=[N+]([O-])O (stereo not given),inactive
2,C[C@H](CO)N1C[C@H](C)[C@H](CN(C)Cc2ccc(C(=O)Nc3ccccc3N)cc2)Oc2ccc(NS(=O)(=O)c3cn(C)cn3)cc2CC1=O,inactive
3,C[C@@H]1CCCCO[C@@H](CN(C)CC2CC2)[C@@H](C)CN([C@H](C)CO)C(=O)c2cc(NC(=O)CCC(F)(F)F)ccc2O1,inactive
4,C[C@@H]1CN([C@@H](C)CO)C(=O)c2cc(NS(=O)(=O)c3ccc(Cl)cc3)ccc2O[C@@H](C)CCCCO[C@H]1CN(C)CC1CCCCC1,inactive
5,C[C@@H]1CCCCO[C@H](CN(C)S(=O)(=O)c2ccc(F)cc2)[C@H](C)CN([C@H](C)CO)C(=O)c2cc(NC(=O)NC3CCCCC3)ccc2O1,inactive
6,CC(C)(C)S(=O)N1Cc2cc(C(=O)NCc3ccc4c(c3)OCO4)nc(-c3cccc(C#CCC4CCCC4)c3)c2[C@@H]1CCO (stereo not given in full),inactive
7,COc1ccc(NC(=O)N(C)C[C@@H]2Oc3c(NC(=O)C4CC4)cccc3C(=O)N([C@@H](C)CO)C[C@H]2C)cc1,inactive
8,Cc1ccc(S(=O)(=O)Nc2ccc3c(c2)C(=O)N([C@@H](C)CO)C[C@@H](C)[C@@H](CN(C)S(=O)(=O)c2ccc(Cl)cc2)OCCCC[C@H](C)O3)cc1,inactive
9,CN(C)CCC=C1c2ccccc2C=Cc2ccccc21.Cl,active
10,COc1ccc(NC(=O)Nc2ccc3c(c2)C(=O)N([C@H](C)CO)C[C@@H](C)[C@@H](CN(C)C(=O)Cc2ccccc2)OCCCC[C@H](C)O3)cc1,inactive
11,N=C(N)SCCN,inactive
12,COc1ccc2c3c([nH]c2c1)[C@@H](CO)N(C[C@]13CCN(CC1)C(=O)Nc1cccc(c1)F)C(=O)c1ccc(cc1)F,inactive
13,CC(C)NC(=O)N(C)C[C@H]1Oc2ccc(NC(=O)Nc3ccc4c(c3)OCO4)cc2C(=O)N([C@@H](C)CO)C[C@H]1C,inactive
14,COc1ccc(NC(=O)N(C)C[C@@H]2OCCCC[C@@H](C)Oc3ccc(NC(=O)Nc4cccc5ccccc45)cc3C(=O)N([C@H](C)CO)C[C@@H]2C)cc1,inactive
15,CCCCC(=O)OC1(C(=O)CO)C(C)CC2C3CCC4=CC(=O)C=CC4(C)C3(F)C(O)CC21C (stereo not given),inactive
16,C[C@@H]1CN([C@H](C)CO)C(=O)c2cc(NC(=O)Nc3ccccc3)ccc2O[C@@H]1CN(C)C(=O)Nc1ccc(C(F)(F)F)cc1,inactive
17,COCC#Cc1ccc2c(c1)O[C@@H](CN(C)C(=O)CN(C)C)[C@H](C)CN([C@H](C)CO)S2(=O)=O,inactive
18,C[C@@H]1CCCCO[C@H](CN(C)Cc2ccc(Cl)c(Cl)c2)[C@H](C)CN([C@@H](C)CO)C(=O)c2cc(NC(=O)Nc3ccc4c(c3)OCO4)ccc2O1,active
19,CNC(=O)[C@@]12CCC3(CCN(C(=O)COC)CC3)[C@H]1CN(S(C)(=O)=O)C2,inactive
20,N[C@H]1[C@H](CCCCC(=O)O)SC[C@@H]1N,inactive
21,O=C1NCc2ccccc21,inactive
22,COc1ccc(NC(=O)N(C)C[C@@H]2OCCCC[C@@H](C)Oc3ccc(NC(=O)C4CCCCC4)cc3C(=O)N([C@@H](C)CO)C[C@@H]2C)cc1,inactive
23,C#CCCCCCCCCCCC[C@H](O)C[C@H](O)COC(C)=O.C=CCCCCCCCCCCC[C@H](O)C[C@H](O)COC(C)=O,inactive
24,O=S(=O)(O)c1cc(O)ccc1O,active
25,CO[C@H]1CN(C)C(=O)c2ccc(NS(C)(=O)=O)cc2OC[C@@H](C)N(C(=O)CN(C)C)C[C@H]1C,inactive

row,Structure (SMILES),cytotoxicity call
1,CN(C)C(CCOc1cccc2ccccc12)c1ccccc1.Cl (stereo not given),active
2,C[C@H]1CN([C@@H](C)CO)C(=O)c2cc(NC(=O)C3CCCCC3)ccc2O[C@H]1CN(C)Cc1ccc(-c2ccccc2)cc1,active
3,O=C1/C(=C/c2cccs2)CCC/C1=C\c1cccs1,inactive
4,O=[N+]([O-])c1ccc(NCCNCCO)cc1,inactive
5,C[N+](C)(C)CCCC[C@@H]1NC(=O)[C@@H]2C[C@H](C(=O)NCCCCCCNC(=O)CS)[C@H](c3ccc(O)cc3)N2C1=O,inactive
6,CCCCOc1cc(C(=O)NCCN(CC)CC)c2ccccc2n1.Cl,inactive
7,O=C(CN1CCOCC1)NCC[C@H]1CC[C@@H](NC(=O)Cc2ccccn2)[C@@H](CO)O1,inactive
8,O=C(CN1CCOCC1)NCC[C@H]1CC[C@@H](NC(=O)c2ccc3c(c2)OCO3)[C@@H](CO)O1,inactive
9,COc1ccc(S(=O)(=O)N(C)C[C@H]2OCCCC[C@@H](C)Oc3ccc(NC(=O)NC4CCCCC4)cc3C(=O)N([C@@H](C)CO)C[C@@H]2C)cc1,active
10,C[C@@H]1CCCCO[C@@H](CN(C)S(=O)(=O)c2cccs2)[C@H](C)CN([C@@H](C)CO)C(=O)c2cc(NC(=O)Nc3cccc4ccccc34)ccc2O1,inactive
11,CSc1cc(-c2ccc(Cl)cc2)nc(-c2cccs2)c1,inactive
12,CC(CC(=O)C1OC1(C)C)C1C(=O)CC2(C)C3=CCC4C(C)(C)C(OC5OCC(O)C(O)C5O)CCC45CC35C(O)CC12C (stereo not given),active
13,C[C@H]1CN([C@@H](C)CO)C(=O)c2cccc(NC(=O)CCCCCC(=O)Nc3ccccc3N)c2O[C@@H]1CN(C)C(=O)Nc1ccc(F)cc1,inactive
14,CC(C)=CCCC(C)=CCCC(C)=CCCC(C)=CCCC(C)=CCCC(C)=CCCC(C)=CCCC(C)=CCCC(C)=CCO,inactive
15,C[C@@H]1CCCCO[C@@H](CN(C)S(=O)(=O)c2ccc(F)cc2)[C@H](C)CN([C@H](C)CO)C(=O)c2cc(NC(=O)NC3CCCCC3)ccc2O1,active
16,CCC(C(C)O)n1ncn(-c2ccc(N3CCN(c4ccc(OCC5COC(Cn6cncn6)(c6ccc(F)cc6F)C5)cc4)CC3)cc2)c1=O (stereo not given),active
17,C[C@@H]1CCCCO[C@H](CN(C)C(=O)Nc2ccc(C(F)(F)F)cc2)[C@H](C)CN([C@H](C)CO)C(=O)c2cc(NC(=O)Nc3ccccc3)ccc2O1,inactive
18,CCCN(C)C[C@H]1OCCCC[C@@H](C)Oc2ccc(NS(=O)(=O)c3cn(C)cn3)cc2C(=O)N([C@@H](C)CO)C[C@@H]1C,inactive
19,O=C(O)[C@H]1C2C(=O)N3CCCO[C@@H]3[C@]23C=C[C@H]1O3 (stereo not given in full),inactive
20,C[C@@H]1CN([C@H](C)CO)C(=O)Cc2cc(NC(=O)Nc3ccc(C(F)(F)F)cc3)ccc2O[C@H]1CN(C)Cc1ccc(Oc2ccccc2)cc1,inactive
21,C[C@@H]1CN([C@H](C)CO)S(=O)(=O)c2ccc(C#CC3CCCC3)cc2O[C@H]1CN(C)Cc1cncnc1,inactive
22,C[C@H](CO)N1C[C@H](C)[C@@H](CN(C)Cc2ccc(C(F)(F)F)cc2)Oc2c(NC(=O)c3ccc(-c4nccs4)cc3)cccc2C1=O,inactive
23,COCC(=O)Nc1ccc2c(c1)OC[C@H](C)N(Cc1cccc(F)c1)C[C@@H](C)[C@@H](OC)CN(C)C2=O,inactive
24,Cc1ccc(S[C@]2(C(=O)NC(C)C)CC(=O)N(Cc3ccccc3C(F)(F)F)[C@@H]2c2ccc(CO)cc2I)cc1,inactive
25,O=C1C[C@]2(c3ccc([N+](=O)[O-])cc3)C(=O)N(CC(F)(F)F)c3cc(CO)ccc3[C@H]2N1CC12CC3CC(CC(C3)C1)C2,inactive

row,Structure (SMILES),cytotoxicity call
1,Cc1noc(C)c1NC(=O)Nc1ccc2c(c1)C(=O)N([C@H](C)CO)C[C@@H](C)[C@H](CN(C)Cc1ccc(Cl)c(Cl)c1)OCCCC[C@H](C)O2,inactive
2,Cc1ccc(S(=O)(=O)Nc2ccc3c(c2)C(=O)N([C@H](C)CO)C[C@@H](C)[C@H](CN(C)Cc2ccc(Cl)c(Cl)c2)OCCCC[C@@H](C)O3)cc1,active
3,O=C(C[C@H]1CC[C@H]2[C@@H](COC[C@@H](O)CN2S(=O)(=O)c2cccc(F)c2)O1)NCc1ccc2c(c1)OCO2,inactive
4,COc1ccc(NC(=O)Nc2ccc3c(c2)C(=O)N([C@H](C)CO)C[C@@H](C)[C@H](CN(C)S(=O)(=O)c2ccccc2)OCCCC[C@H](C)O3)cc1,active
5,C[C@H](CO)N1C[C@H](C)[C@H](CN(C)Cc2ccc(-c3ccccc3)cc2)Oc2c(NC(=O)Nc3ccc4c(c3)OCO4)cccc2C1=O,inactive
6,O=C(O)c1cc(=O)cc(C(=O)O)o1,inactive
7,COC(=O)c1c2oc(c1C(=O)OC)C(=O)N[C@H](Cc1ccccc1)Cn1cc(nn1)CNC(=O)[C@@H](Cc1ccccc1)NC(=O)N[C@@H](CO)CC2,inactive
8,CC=C(C)C(=O)OC1C(OC(C)=O)C2(CO)C(O)CC3(C)C(=CCC4C5(C)CCC(OC6OC(C(=O)O)C(OC7OC(CO)C(O)C(O)C7O)C(O)C6OC6OC(CO)C(O)C(O)C6O)C(C)(CO)C5CCC43C)C2CC1(C)C (stereo not given),active
9,COCCNC(=O)C[C@H]1CC[C@@H](NS(=O)(=O)c2ccc(C)cc2)[C@@H](CO)O1,inactive
10,Cc1ccc(S(=O)(=O)Nc2ccc3c(c2)C(=O)N([C@@H](C)CO)C[C@H](C)[C@H](CN(C)C(=O)CCC(F)(F)F)OCCCC[C@H](C)O3)cc1,inactive
11,C=CCC[C@H](Cc1ccc(F)cc1)C(=O)OC[C@@H](NC(=O)[C@H](CC=C)CC(=O)N(CCO)Cc1ccccc1)C(C)(C)C,inactive
12,C[C@H]1CC[C@@H]2C(C(=O)O[C@H]3[C@H]4O[C@@]4(C)[C@H]4[C@@H](O[C@H]5O[C@@H](CO)[C@@H](O)[C@@H](O)[C@@H]5O)OC=C[C@@]34O)=CO[C@H](O[C@H]3O[C@@H](CO)[C@@H](O)[C@@H](O)[C@@H]3O)[C@@H]21,inactive
13,COc1ccc(S(=O)(=O)Nc2ccc3c(c2)C(=O)N([C@H](C)CO)C[C@@H](C)[C@@H](CN(C)C(=O)NC(C)C)O3)cc1,inactive
14,C[C@H](CO)N1C[C@H](C)[C@H](CN(C)Cc2ccccc2)Oc2c(NC(=O)Nc3ccc(C(F)(F)F)cc3)cccc2C1=O,inactive
15,C[C@H](CO)N1C[C@H](C)[C@@H](CN(C)C(=O)Nc2ccc(F)cc2)Oc2ccc(NC(=O)CCCCCC(=O)Nc3ccccc3N)cc2CC1=O,inactive
16,C[C@H](CO)N1C[C@H](C)[C@H](CN(C)C(=O)Cc2ccccc2)OCCCC[C@H](C)Oc2ccc(NS(=O)(=O)c3cccs3)cc2C1=O,inactive
17,C[C@@H]1CN([C@@H](C)CO)C(=O)c2cc(NS(=O)(=O)c3cccs3)ccc2O[C@H]1CN(C)S(C)(=O)=O,inactive
18,CC(C)NC(=O)N(C)C[C@@H]1Oc2c(NS(=O)(=O)c3ccccc3)cccc2C(=O)N([C@@H](C)CO)C[C@@H]1C,inactive
19,Cc1ccc(S(=O)(=O)Nc2ccc3c(c2)CC(=O)N([C@@H](C)CO)C[C@@H](C)[C@@H](CN(C)Cc2ccc(-c4ccccc4)cc2)O3)cc1,active
20,O=C(CN1C(=O)c2ccccc2C1=O)N1CCNCC1,inactive
21,Cc1noc(C)c1S(=O)(=O)Nc1ccc2c(c1)C(=O)N([C@H](C)CO)C[C@H](C)[C@@H](CN(C)C(=O)Nc1ccccc1)OCCCC[C@H](C)O2,inactive
22,CO[C@H]1C[C@@H](O[C@@H]2/C(C)=C/C[C@@H]3C[C@@H](C[C@]4(CC[C@H](C)[C@@H](C5CCCCC5)O4)O3)OC(=O)[C@@H]3C=C(C)/C(=N/O)[C@H]4OC/C(=C\C=C\[C@@H]2C)[C@]43O)O[C@@H](C)[C@@H]1O,inactive
23,C[C@H](CO)N1C[C@H](C)[C@H](CN(C)C(=O)Nc2cccc3ccccc23)Oc2c(NC(=O)c3nc4ccccc4s3)cccc2C1=O,inactive
24,C[C@@H]1CN([C@@H](C)CO)C(=O)c2cc(NC(=O)NC3CCCCC3)ccc2O[C@@H]1CN(C)S(C)(=O)=O,inactive
25,O=C(C[C@@H]1CC[C@@H]2[C@H](COC[C@@H](O)CN2S(=O)(=O)c2cccc(Cl)c2)O1)NCc1ccc2c(c1)OCO2,inactive
